Assay results published in PubChem BioAssay (Tox21).
Records with an inconclusive call do not appear. The source made the active and inactive calls. Unless noted, calls follow the shape of the dose curve; as a rule, active = well fitted curve in the direction sought with a large enough effect in the repeat runs; inconclusive = weak or mixed curves; inactive = no such curve, though single readings can be large; an effect the other way counts as inactive or inconclusive.

Columns and labels:
[1] = qHTS assay to test for compound auto fluorescence at 535 nm (green) in HEK293 cells (AID 720680)
[2] = qHTS assay to test for compound auto fluorescence at 460 nm (blue) in HEK293 cell free culture (AID 720681)
Procedure, shortened: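 Compounds were added to cell-free DMEM with 10% FBS and fluorescence read directly. The blue channel used 405 nm excitation and 460 nm emission, with triamterene as the reference fluorophore.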

[3] = qHTS assay to test for compound auto fluorescence at 535 nm (green) in HEK293 cell free culture (AID 720682)
Procedure, shortened: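 Using fluorescein as calibrant, autofluorescence was quantified at 485/535 nm in cell-free DMEM containing 10% FBS after pintool addition of compound or vehicle.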

[4] = qHTS assay to test for compound auto fluorescence at 590 nm (red) in HEK293 cell free culture (AID 720683)
Procedure, shortened: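 Cell-free wells of DMEM with 10% FBS received compound, and intrinsic fluorescence was read at excitation/emission 540/590 nm. Values expressed as equivalence to Rose Bengal sodium.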

[5] = qHTS assay to test for compound auto fluorescence at 590 nm (red) in HepG2 cell free culture (AID 720684)
Procedure, shortened: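 Compound was pinned into wells holding MEM with 10% FBS and no cells, and red fluorescence was read at Ex/Em 540/590 nm. Signal is expressed as auto fluorescence equivalency relative to Rose Bengal sodium.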

[6] = qHTS assay to test for compound auto fluorescence at 460 nm (blue) in HepG2 cell free culture (AID 720685)
Procedure, shortened: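 Compound (23 nL) or DMSO pinned into cell-free MEM with 10% FBS; blue fluorescence read at 405/460 nm excitation/emission, expressed as auto-fluorescence equivalency to triamterene.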

[7] = qHTS assay to test for compound auto fluorescence at 535 nm (green) in HepG2 cell free culture (AID 720686)
[8] = qHTS assay to test for compound auto fluorescence at 460 nm (blue) in HepG2 cells (AID 720687)
Procedure, shortened: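 HepG2 cells in MEM with 10% FBS, attached overnight at 37 C, were exposed to compound or DMSO for 1 hr at 37 C, 5% CO2. Blue fluorescence was read at 405/460 nm, with triamterene as reference fluorophore.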

[9] = target: Glucocorticoid receptor (Homo sapiens) (UniProt P04150); assay: qHTS assay to identify small molecule agonists of the glucocorticoid receptor (GR) signaling pathway (AID 720691; active = well fitted activation curve with a large enough effect in the signal ratio in the repeat runs, not every such curve was filed as active; the % refers to the signal ratio)
Procedure, shortened: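 GR-bla HeLa cells carrying a GRE-driven beta-lactamase reporter, exposed to compounds for 18 h at 37 C. Reporter activation read as fluorescence after 2 h with LiveBLAzer B/G FRET substrate at room temperature.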

[10] = target: Glucocorticoid receptor (Homo sapiens) (UniProt P04150); assay: qHTS assay to identify small molecule antagonists of the glucocorticoid receptor (GR) signaling pathway (AID 720692; active = well fitted inhibition curve with a large enough effect in the signal ratio in the repeat runs, not every such curve was filed as active; the % refers to the signal ratio)
Procedure, shortened: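 GR-bla HeLa cells carrying a GRE-driven beta-lactamase reporter received compound after 4 h plating, then dexamethasone (5 nM final). After 18 h at 37C, the FRET substrate was loaded for 2 h at room temperature and fluorescence read.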

[11] = qHTS assay to identify small molecule antagonists of the glucocorticoid receptor (GR) signaling pathway - cell viability counter screen (AID 720693); also: nearly all actives have a fitted effect of over 55% in size
[12] = qHTS assay for identifying genotoxic compounds that show differential cytotoxicity against isogenic chicken DT40 cell lines with known DNA damage response pathways - wild type cell line (AID 743012); also: nearly all actives have a fitted effect of over 60% in size
Procedure, shortened: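 Wild-type DT40 cells (300/well) exposed to compounds for 40 hours at 37 C/5% CO2. Viability read by CellTiter-Glo luminescence after 30 min at room temperature.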

[13] = qHTS assay for identifying genotoxic compounds that show differential cytotoxicity against isogenic chicken DT40 cell lines with known DNA damage response pathways - Rev3 mutant cell line (AID 743014); also: nearly all actives have a fitted effect of over 55% in size
[14] = qHTS assay for identifying genotoxic compounds that show differential cytotoxicity against isogenic chicken DT40 cell lines with known DNA damage response pathways - Rad54/Ku70 mutant cell line (AID 743015); also: nearly all actives have a fitted effect of over 60% in size
[15] = qHTS assay to identify small molecule antagonists of the androgen receptor (AR) signaling pathway - cell viability counter screen (AID 743033; also: nearly all actives have a fitted effect of over 45% in size)
[16] = qHTS assay to identify small molecule antagonists of the androgen receptor (AR) signaling pathway using the MDA cell line - cell viability counter screen (AID 743041; also: nearly all actives have a fitted effect of over 45% in size)
Procedure, shortened: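 MDA-kb2 AR-luc cells (MMTV-luciferase, AR/GR responsive) treated with compounds plus R1881 agonist for 16 h at 37C. CellTiter-Fluor added at 15.5 h; fluorescence read after 30 min in the same wells.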

[17] = target: Androgen receptor (Homo sapiens) (UniProt P10275); assay: qHTS assay to identify small molecule antagonists of the androgen receptor (AR) signaling pathway (AID 743035; active = well fitted inhibition curve with a large enough effect in the signal ratio in the repeat runs, not every such curve was filed as active; the % refers to the signal ratio)
Procedure, shortened: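 HEK293 cells stably carrying UAS-beta-lactamase reporter, 2,000/well, given compounds plus R1881 agonist and incubated 16 h at 37C. LiveBLAzer B/G FRET substrate then added for 2 h at room temperature before fluorescence reading.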

[18] = target: Androgen receptor (Homo sapiens) (UniProt P10275); assay: qHTS assay to identify small molecule agonists of the androgen receptor (AR) signaling pathway (AID 743036; active = well fitted activation curve with a large enough effect in the signal ratio in the repeat runs, with a control signal flat, not every such curve was filed as active; the % refers to the signal ratio)
Procedure, shortened: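 In this Tox21 qHTS, 2,000 HEK293 AR-bla cells per well were incubated with compounds for 16 h at 37C and 5% CO2. Fluorescence intensity was recorded 2 h after adding LiveBLAzer B/G FRET substrate at room temperature.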

[19] = target: Androgen receptor (Homo sapiens) (UniProt P10275); assay: qHTS assay to identify small molecule agonists of the androgen receptor (AR) signaling pathway using the MDA cell line (AID 743040; also: nearly all actives have a fitted effect of over 20% in size)
Procedure, shortened: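 MDA-kb2 breast carcinoma cells carrying MMTV-luciferase (responsive to AR and GR), plated 5 h then treated 16 h with compounds at 37C, 0% CO2. Read-out was ONE-Glo luminescence after 30 min at room temperature.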

[20] = target: Androgen receptor (Homo sapiens) (UniProt P10275); assay: qHTS assay to identify small molecule antagonists of the androgen receptor (AR) signaling pathway using the MDA cell line (AID 743042; also: nearly all actives have a fitted effect of over 55% in size)
Procedure, shortened: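 MDA-kb2 breast carcinoma cells carrying MMTV-luciferase (AR/GR responsive) were co-treated with compounds and the agonist R1881 for 16 h at 37C. Inhibition read as ONE-Glo luminescence; CellTiter-Fluor fluorescence measured in parallel for cytotoxicity.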

Measured: Potency

Androgen receptor (Homo sapiens), sequence (P10275 whole entry, looked up): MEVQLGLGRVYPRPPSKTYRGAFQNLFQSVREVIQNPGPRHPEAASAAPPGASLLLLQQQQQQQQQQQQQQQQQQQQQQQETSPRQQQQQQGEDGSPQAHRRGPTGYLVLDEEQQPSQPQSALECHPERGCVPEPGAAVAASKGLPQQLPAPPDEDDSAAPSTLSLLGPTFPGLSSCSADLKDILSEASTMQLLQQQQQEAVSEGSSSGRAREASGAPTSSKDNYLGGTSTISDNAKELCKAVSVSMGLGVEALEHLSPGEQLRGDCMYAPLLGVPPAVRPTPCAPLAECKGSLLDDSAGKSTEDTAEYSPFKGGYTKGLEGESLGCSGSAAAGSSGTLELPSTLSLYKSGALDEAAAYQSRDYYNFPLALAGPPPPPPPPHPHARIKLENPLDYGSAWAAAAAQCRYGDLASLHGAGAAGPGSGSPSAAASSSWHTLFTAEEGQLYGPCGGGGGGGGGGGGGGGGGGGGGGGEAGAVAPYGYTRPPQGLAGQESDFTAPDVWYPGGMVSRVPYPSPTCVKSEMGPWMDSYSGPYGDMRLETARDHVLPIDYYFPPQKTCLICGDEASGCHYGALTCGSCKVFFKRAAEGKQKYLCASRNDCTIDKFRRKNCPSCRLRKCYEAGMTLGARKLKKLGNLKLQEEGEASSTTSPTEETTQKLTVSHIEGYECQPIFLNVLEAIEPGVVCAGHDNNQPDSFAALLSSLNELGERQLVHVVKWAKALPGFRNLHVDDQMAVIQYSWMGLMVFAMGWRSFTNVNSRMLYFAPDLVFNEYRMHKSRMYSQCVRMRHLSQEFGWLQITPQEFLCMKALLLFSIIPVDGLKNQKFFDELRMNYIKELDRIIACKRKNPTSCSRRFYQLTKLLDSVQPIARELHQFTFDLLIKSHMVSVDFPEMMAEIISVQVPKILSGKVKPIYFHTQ
Glucocorticoid receptor (Homo sapiens), sequence (P04150 whole entry, looked up): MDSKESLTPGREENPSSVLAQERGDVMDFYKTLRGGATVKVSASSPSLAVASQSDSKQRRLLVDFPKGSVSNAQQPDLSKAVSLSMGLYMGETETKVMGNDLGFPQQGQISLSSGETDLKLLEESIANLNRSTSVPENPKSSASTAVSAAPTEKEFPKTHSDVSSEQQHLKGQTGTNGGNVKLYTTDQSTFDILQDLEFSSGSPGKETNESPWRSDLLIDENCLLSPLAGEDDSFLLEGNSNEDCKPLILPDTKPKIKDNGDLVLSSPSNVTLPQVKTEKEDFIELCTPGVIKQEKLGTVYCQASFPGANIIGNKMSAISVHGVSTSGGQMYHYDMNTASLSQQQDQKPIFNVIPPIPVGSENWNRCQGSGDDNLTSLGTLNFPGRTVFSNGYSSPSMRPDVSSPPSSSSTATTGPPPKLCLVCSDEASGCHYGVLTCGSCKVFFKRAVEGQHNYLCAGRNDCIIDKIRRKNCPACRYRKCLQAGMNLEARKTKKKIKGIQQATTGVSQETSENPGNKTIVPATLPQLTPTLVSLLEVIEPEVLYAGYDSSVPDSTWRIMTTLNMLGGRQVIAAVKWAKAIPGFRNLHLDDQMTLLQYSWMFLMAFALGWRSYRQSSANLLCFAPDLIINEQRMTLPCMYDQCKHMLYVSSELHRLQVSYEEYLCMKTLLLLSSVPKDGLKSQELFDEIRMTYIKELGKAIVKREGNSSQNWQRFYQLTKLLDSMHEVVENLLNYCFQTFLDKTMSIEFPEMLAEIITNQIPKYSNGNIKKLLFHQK

CC(=O)c1sc(C)nc1C
inactive: [1] | [2] | [3] | [4] | [5] | [6] | [7] | [8] | [9] | [10] | [11] | [12] | [13] | [14] | [15] | [16]

CCOCCOCCOCC
inactive: [1] | [2] | [3] | [4] | [5] | [6] | [7] | [8] | [9] | [10] | [11] | [12] | [13] | [14] | [15] | [16]

CN(C)CCOCCO
inactive: [1] | [2] | [3] | [4] | [5] | [6] | [7] | [8] | [9] | [10] | [11] | [12] | [13] | [14] | [15] | [16]

Cc1ccc(C=O)cc1C
inactive: [1] | [2] | [3] | [4] | [5] | [6] | [7] | [8] | [9] | [10] | [11] | [12] | [13] | [14] | [15]

Cc1ccc(S(=O)(=O)O)c(C)c1
inactive: [1] | [2] | [3] | [4] | [5] | [6] | [7] | [8] | [9] | [10] | [11] | [12] | [13] | [14] | [15] | [16]

O=C(O)CCSSCCC(=O)O
inactive: [1] | [2] | [3] | [4] | [5] | [6] | [7] | [8] | [9] | [10] | [11] | [12] | [13] | [14] | [15] | [17] | [18] | [19] | [16] | [20]

FC(F)(F)c1ccccc1-n1ccnc1
inactive: [1] | [2] | [3] | [4] | [5] | [6] | [7] | [8] | [9] | [10] | [11] | [12] | [13] | [14] | [15] | [16]
